Compound activity from PubChem.
Compounds with a hit are over-represented: about 22% of the library has one in this group of screens.
CYP2C19 activ: increases human CYP2C19 enzyme activity; P33261; recombinant CYP2C19, luciferin-H EGE luminescence; hits give high values; 0 = fully inhibited enzyme, 1 = untreated enzyme; activation factor at 5 µM; 96,000 tested, under 10 active; AID 1025;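 active means activation factor of at least 2 at 5 µM in the primary screen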
CYP2C19 inhib: inhibitors of human CYP2C19. P33261. CYP2C19 Supersomes, luciferin-H EGE luminescence, 30 min. actives 21% (n = 96,000). inhibition, % at 5 µM;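 active means CYP2C19 inhibition above a set limit at 5 µM in the primary screen, cut at about 50% in these data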
CYP2C9 inhib: human CYP2C9 inhibition; P11712; CYP2C9 Supersomes, luciferin-H conversion, luminescence; inhibition, % at 5 µM; actives 20% (n = 96,000); AID 777;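 active means blocking of liver enzyme CYP2C9 beyond about 50% at 5 µM, limit read from the data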
Target sequence (P11712 whole entry, looked up): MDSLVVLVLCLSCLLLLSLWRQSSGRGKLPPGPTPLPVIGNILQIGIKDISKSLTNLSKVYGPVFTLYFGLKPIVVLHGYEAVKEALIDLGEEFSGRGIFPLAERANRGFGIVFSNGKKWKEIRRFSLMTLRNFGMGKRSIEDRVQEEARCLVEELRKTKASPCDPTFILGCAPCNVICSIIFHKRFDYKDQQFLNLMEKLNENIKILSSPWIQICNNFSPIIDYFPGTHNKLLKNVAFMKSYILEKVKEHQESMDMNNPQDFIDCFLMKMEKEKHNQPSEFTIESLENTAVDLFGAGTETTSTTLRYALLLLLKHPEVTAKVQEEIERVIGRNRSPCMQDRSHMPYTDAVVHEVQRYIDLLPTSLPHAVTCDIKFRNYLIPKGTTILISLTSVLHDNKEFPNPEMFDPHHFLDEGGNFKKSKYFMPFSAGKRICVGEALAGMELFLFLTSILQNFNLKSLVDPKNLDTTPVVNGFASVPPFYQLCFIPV
CYP2C9 act: CYP2C9 (human) activation; actives 1.4% (n = 96,000); activation factor at 5 µM; recombinant CYP2C9, luciferin-H conversion, luminescence; hits give high values; factor 1 = untreated enzyme, 0 = blocked;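 active means activation factor of 2 or more for CYP2C9 at a 5 µM dose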
Measles CPE: protection of cells from measles virus. AID 841. Measles virus-infected cells, CPE protection, absorbance. actives 1.5% (n = 140,000). protection (pct of control), % at 4 µM; in the data active means protection mostly above about 24%, no sharp cut-off; inactive means mostly below about 26%
Large screens that a line does not name were inactive.

O=C(COc1ccc2c(C(F)(F)F)cc(=O)oc2c1)Nc1ccc(N2CCOCC2)cc1	none (no result: CYP2C19 activ, CYP2C19 inhib, CYP2C9 inhib, CYP2C9 act)
COc1ccc(CNC(N)=O)cc1	none (no result: CYP2C19 activ, CYP2C19 inhib, CYP2C9 inhib, CYP2C9 act)
C=CCOc1cccc(C2C(C(=O)c3ccc(C)o3)=C(O)C(=O)N2Cc2ccncc2)c1 (centres undefined)	CYP2C9 inhib 61.8
O=C1CC(NCc2ccc3c(c2)OCO3)C(=O)N1Cc1ccc2c(c1)OCO2 (centres undefined)	none
O=C(N1CCN(c2ccc(F)cc2)CC1)C1(c2cccs2)CCOCC1	none (no result: CYP2C19 activ, CYP2C19 inhib, CYP2C9 inhib, CYP2C9 act)
O=C(CN1C(=O)COc2ccccc21)NCc1ccccn1	none
Cc1cccc(C(=O)N/N=C/c2ccncc2)c1	CYP2C19 inhib 64
COc1ccccc1CNc1ncnc2c1nnn2Cc1ccccc1	CYP2C19 inhib 55
Cc1occc1-c1nnc(SCC(=O)N2CCc3ccccc32)o1	CYP2C19 inhib 74
COc1cccc(NC(=O)COc2ccc(C)cc2)c1	none (no result: CYP2C19 activ, CYP2C19 inhib, CYP2C9 inhib, CYP2C9 act)
COc1ccc(CCN(Cc2cc3cc(C)c(C)cc3nc2Cl)C(=O)C2CC2)cc1	none
CCOC(=O)C1CCN(S(=O)(=O)c2c(C)n(C)c(=O)n(C)c2=O)CC1	none
Cc1ccccc1CSc1nnc(-c2ccco2)n1Cc1ccco1	CYP2C19 inhib 66
O=C(CN1CCN(CC(=O)Nc2ccccc2Cl)CC1)Nc1ccc2c(c1)OCCO2	CYP2C19 inhib 91.2, CYP2C9 inhib 51.1
Cc1ccc2nc3sc(C(=O)N4CCCc5ccccc54)c(N)c3cc2c1	CYP2C19 inhib 87, CYP2C9 inhib 92
CC(C)CC(NC(=O)c1ccc(Cl)cc1)C(=O)OCc1cc([N+](=O)[O-])cc2c1OCOC2 (centres undefined)	none (no result: CYP2C19 activ, CYP2C19 inhib, CYP2C9 inhib, CYP2C9 act)
O=C(CCN1C(=O)S/C(=C\c2cccs2)C1=O)NC1=NCCS1	none (no result: CYP2C19 activ, CYP2C19 inhib, CYP2C9 inhib, CYP2C9 act)
CC(CCc1ccccc1)NC(=O)C1CCN(S(=O)(=O)c2cnc[nH]2)CC1 (centres undefined)	CYP2C19 inhib 75, CYP2C9 inhib 93
O=S(=O)(NC1c2cccc3cccc(c23)C1N1CCN(CCO)CC1)c1ccccc1 (centres undefined)	none
COC(=O)c1ccc(NC(=O)CN2CCN(c3cccc(Cl)c3)CC2)cc1	CYP2C19 inhib 61.0, CYP2C9 inhib 76.1
c1ccc(-c2ccc(-n3ccnc3)cc2)cc1	CYP2C19 inhib 99, CYP2C9 inhib 90
CCNC(=O)CCSc1nnc(-c2ccco2)o1	none (no result: CYP2C19 activ, CYP2C19 inhib, CYP2C9 inhib, CYP2C9 act)
CCC(C)(C)NC(=O)Cc1ccccc1OC	none
C=CCc1cccc([C@@H]2[C@@H](C)CC[C@H]3C(=O)N4[C@@H](c5cc(OC)c(OC)c(OC)c5)c5[nH]c6ccccc6c5C[C@H]4C(=O)N23)c1	none (no result: CYP2C19 activ, CYP2C19 inhib, CYP2C9 inhib, CYP2C9 act)
O=C(Nc1ccccc1)N1CCN(Cc2ccc3c(c2)OCO3)CC1	none
CC(c1nnc(SCC(=O)N2CCc3ccccc32)n1-c1ccc(Cl)cc1)N(C)C (centres undefined)	CYP2C19 inhib 61
COCCn1c(SCC(=O)Nc2cccc(C)c2)nnc1C(C)C	CYP2C19 inhib 68.1
COc1ccc(Cl)cc1S(=O)(=O)N1CCN=C1C	CYP2C19 inhib 90
Cc1cc(C)c2nc(N3CCCC(C(=O)N4CCN(c5ncccn5)CC4)C3)sc2c1 (centres undefined)	none
Cc1cc(C)c(C)c(S(=O)(=O)NCC(=O)NCc2ccco2)c1C	none (no result: CYP2C19 activ, CYP2C19 inhib, CYP2C9 inhib, CYP2C9 act)
Cc1cc(Cl)c(S(=O)(=O)N2CCSCC2)cc1OCC(N)=O	CYP2C9 act 3
FC(F)(F)Oc1ccc(Nc2nc3ccccc3o2)cc1	CYP2C9 inhib 75.5
COc1cc(Br)c(CC(=O)O)cc1OC	none
Cc1cc(C)c2[nH]c(=O)c(CN(CC3CCCO3)C(=O)C3CCCO3)cc2c1 (centres undefined)	none
O=C(NC1CCCCC1)C(c1ccc2ncccc2c1)N(Cc1ccc(F)cc1)C(=O)c1ccc2c(c1)OCCO2 (centres undefined)	none
Cc1ccc(-n2nnnc2-c2ccco2)cc1	none (no result: CYP2C19 activ, CYP2C19 inhib, CYP2C9 inhib, CYP2C9 act)
CCOc1ccccc1N1CCN(C(=O)CCCc2nc3ccccc3s2)CC1	none (no result: CYP2C19 activ, CYP2C19 inhib, CYP2C9 inhib, CYP2C9 act)
Cc1cccc(N(CC(=O)NCCSc2nc3ccccc3s2)S(=O)(=O)c2ccccc2)c1	none (no result: CYP2C19 activ, CYP2C19 inhib, CYP2C9 inhib, CYP2C9 act)
Cc1nc(NC(=O)c2ccccc2)sc1-c1csc(Nc2ccc(Cl)cc2Cl)n1	CYP2C19 inhib 65
Cc1csc(C(C#N)C(=O)c2cc3ccccc3o2)n1 (centres undefined)	CYP2C9 inhib 60.2
CCOc1ccc(CN2CCC(=O)NC2=O)cc1	none
